# PubChem BioAssay (NCATS)
# Calls of active or inactive are those of the source. Entries that show only a call come without a potency. The call rests on the fitted dose curve; in most records, active means well fitted inhibition curve with a large enough effect; inconclusive means small, poorly fitted or top-dose-only effect; inactive means no such curve, though single readings can be large or run the other way.
# Assay: qHTS assay for measurement of the activity of small molecule inhibitors on Zika virus induced Caspase-3 activity in human astrocytoma cells (AID 1224859)
# Details: SNB-19 ZIKV-induced caspase-3/7, luminescence, 6 h; series mostly up to 45.7 µM
# Text: National Center for Advancing Translational Sciences [NCATS]
# Johns Hopkins University School of Medicine
# Increase in the Caspase-3 activity indicates an activation of apoptosis cell death pathway caused by Zika virus infection in certain types of neuronal cells including human neural progenitor cells (hNPCs), astrocytes, and astrocytoma cell line (SNB-19). This cell-based caspase-3 activity assay measures the increased caspase-3 activity in the astrocytoma cell line (SNB-19) after a 6-hour Zika virus infection with a luminescence readout. A decrease in the luminescence signal in this assay by small molecule treatment indicates an inhibitory effect of that small molecule on the Zika virus induced caspase-3 activity that may correlate with its effect on reduction of Zika virus caused cell death.
# The medium for SNB-19 cells is composed of RPMI 1640 (ATCC, Cat.# 30-2001), 10% fetal bovine serum (FBS) (GE healthcare Life Sciences, Cat.# SH30071.03), and 1% Pen/Strep (Gibco, Cat.# 15140-122). A Caspase-Glo 3/7 assay kit (catalog number G8092; Promega, Madison, WI) was used to detect caspase-3 activity induced by Zika virus infection in human cells. The reagent mixture was reconstituted as described in the protocol from the manufacturer. Polystyrene tissue culture treated and PDL coated white plates were obtained from Greiner Bio-One (Monroe, NC). Cells were seeded in 384- or 1536-well assay plates and cultured at 37 C with 5% CO2 for 16 to 20 hours. The typical cell seeding density in the 1536-well plate assay is 250 cells/well in 3ul medium for SNB-19 cells in tissue culture treated plates. Compounds were added to cells and incubated for one hour before addition of ZIKV solution to cells (2 FFU/cell). After incubation at 37 C with 5% CO2 for 6 hours, the reagent mixture of Caspase-Glo 3/7 assay kit was added to each well, followed by incubation at room temperature for 30 minutes. The luminescence intensity of the assay plates was measured using a ViewLux plate reader (PerkinElmer). Data were normalized by using the cell-containing wells without ZIKV as a negative control (0% induction of caspase 3/7 activity) and wells containing ZIKV infected cells (Caspase-3 activity induced) as a positive control (100% induction of caspase 3 activity). The percentage inhibitions of the increased Caspase-3 activity by small molecule inhibitors were then calculated.
row,Structure (SMILES),Potency
1,CN(C)CCc1c[nH]c2ccc(C[C@H]3COC(=O)N3)cc12,inactive
2,NC(=O)N1c2ccccc2CC(=O)c2ccccc21,inactive
3,C[C@@H](CN1CC(=O)NC(=O)C1)N1CC(=O)NC(=O)C1,inactive
4,COc1ccccc1OCC(O)COC(N)=O (stereo not given),inactive
5,O=S(=O)(O)CCS,inactive
6,CNNCc1ccc(C(=O)NC(C)C)cc1,inactive
7,COc1cnc(NS(=O)(=O)c2ccc(N)cc2)nc1,inactive
8,C1CCC(C(CC2CCCCN2)C2CCCCC2)CC1 (stereo not given),inactive
9,COc1cc([C@@H]2c3cc4c(cc3[C@H](O)[C@H]3COC(=O)[C@H]23)OCO4)cc(OC)c1OC,inactive
10,Nc1ccc(S(=O)(=O)Nc2ccccn2)cc1,inactive
11,CC(=O)[C@H]1CC[C@H]2[C@@H]3CCC4=CC(=O)CC[C@]4(C)[C@H]3CC[C@]12C,inactive
12,CNCC[C@H](Oc1cccc2ccccc12)c1cccs1,inactive
13,Cc1nnc(C(=O)NC(C)(C)c2nc(C(=O)NCc3ccc(F)cc3)c(O)c(=O)n2C)o1,inactive
14,CCCN[C@H]1CCc2nc(N)sc2C1,inactive
15,CCCCS(=N)(=O)CCC(N)C(=O)O (stereo not given),inactive
16,CC(C)(Sc1cc(C(C)(C)C)c(O)c(C(C)(C)C)c1)Sc1cc(C(C)(C)C)c(O)c(C(C)(C)C)c1,inactive
17,OC(Cn1cncn1)(Cn1cncn1)c1ccc(F)cc1F,inactive
18,CN1CCCC(n2nc(Cc3ccc(Cl)cc3)c3ccccc3c2=O)CC1 (stereo not given),inactive
19,CCOC(=O)[C@H](CCc1ccccc1)N[C@H]1CS[C@H](c2cccs2)CN(CC(=O)O)C1=O,inactive
20,COc1cc2c(Nc3ccc(Br)cc3F)ncnc2cc1OCC1CCN(C)CC1,inactive

row,Structure (SMILES),Potency
1,O=c1oc2c(O)c(O)cc3c(=O)oc4c(O)c(O)cc1c4c23,inactive
2,Cc1ccc(S(=O)(=O)N[C@@H](Cc2ccccc2)C(=O)CCl)cc1,inactive
3,Cc1cccc(N(C)C(=S)Oc2ccc3ccccc3c2)c1,inactive
4,CN(Cc1cc(Br)cc(Br)c1N)C1CCCCC1,inactive
5,NS(=O)(=O)c1cc2c(cc1Cl)NC(C(Cl)Cl)NS2(=O)=O (stereo not given),inactive
6,CC1=CC(=O)c2ccccc2C1=O,inactive
7,CCC(=O)O[C@]1(C(=O)SCF)[C@H](C)C[C@H]2[C@@H]3C[C@H](F)C4=CC(=O)C=C[C@]4(C)[C@@]3(F)[C@@H](O)C[C@@]21C,inactive
8,NC(=O)c1cccnc1,inactive
9,CC(N)C12CC3CC(CC(C3)C1)C2 (stereo not given),inactive
10,COC(=O)Nc1nc2ccc(C(=O)c3ccccc3)cc2[nH]1,inactive
11,Cc1nnc(NS(=O)(=O)c2ccc(N)cc2)s1,inactive
12,N[C@@H](C(=O)N[C@@H]1C(=O)N2C(C(=O)O)=C(Cl)CS[C@H]12)c1ccccc1,inactive
13,Oc1c(Cl)cc(Cl)c2cccnc12,inactive
14,CCC(C)(C)c1ccc(CC(C)CN2C[C@@H](C)O[C@@H](C)C2)cc1 (stereo not given in full),inactive
15,CC(C)(C)C(=O)OCOP(=O)(COCCn1cnc2c(N)ncnc21)OCOC(=O)C(C)(C)C,inactive
16,Cn1c(=O)c2c(ncn2CC(O)CO)n(C)c1=O (stereo not given),inactive
17,N=C(N)c1ccc(OCCCCCOc2ccc(C(=N)N)cc2)cc1,inactive
18,CC(C)(C)NC(=O)[C@H]1CC[C@H]2[C@@H]3CC[C@H]4NC(=O)C=C[C@]4(C)[C@H]3CC[C@]12C,inactive
19,O=C(O)CCn1c2c(c3ccccc31)C[C@H](NS(=O)(=O)c1ccc(F)cc1)CC2,inactive
20,Cc1ncc([N+](=O)[O-])n1CCO,inactive
